Test results published in the supplement of paper PMC4709259.
Where a name gives a salt, the structure may show the parent alone. ± gives the standard deviation.

Assays:
[1] = tested on: Jurkat; test: mean cell size (FSC-A) relative to DMSO control (fraction of control); higher = larger cells; details: 48 h
Summary of the method: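 Jurkat cells seeded at 600 cells/µl were incubated 1 h, then exposed for 48h to the Enzo Screen-Well FDA Approved Drug Library v2.0 at 25µM in 0.9% (v/v) final DMSO. Drugs that cut counts below 20% of controls were diluted 10-fold and retested, down to 25nM. Cell count and mean cell size (forward scatter area) were read on an Accuri C6 flow cytometer, relative to solvent-only controls. Plates held 6-12 controls; values are means of 3 biological replicates.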

[2] = tested on: Jurkat; test: cell count relative to DMSO control (fraction of control); higher = more cells (less growth inhibition); details: 48 h

## C[C@]12CC[C@@H]3c4ccc(O)cc4CC[C@H]3[C@@H]1CC[C@@H]2O [Estradiol] (concentration: 25 µM)
[1]
  mean cell size: 0.892 ± 0.026
[2]
  cell count: 0.711 ± 0.1

## CC(C)(C)NC[C@H](O)COc1cccc2c1CCCC2=O [Levobunolol·HCl] (concentration: 25 µM)
[1]
  mean cell size: 0.964 ± 0.056
[2]
  cell count: 1.11 ± 0.03

## CC(C)NCC(O)COc1cccc2ccccc12 (centres undefined) [Propranolol·HCl] (concentration: 25 µM)
[1]
  mean cell size: 1.04 ± 0.061
[2]
  cell count: 0.633 ± 0.015

## COc1ccccc1OCCNCC(O)COc1cccc2[nH]c3ccccc3c12 (centres undefined) [Carvedilol] (concentration: 25 µM)
[1]
  mean cell size: 1.01 ± 0.014
[2]
  cell count: 0.39 ± 0.034

## CN(C)CC[C@@H](c1ccc(Cl)cc1)c1ccccn1 [Dexchlorpheniramine Maleate] (concentration: 25 µM)
[1]
  mean cell size: 0.964 ± 0.033
[2]
  cell count: 0.526 ± 0.17

## O=C(O)c1cc(-c2ccc(F)cc2F)ccc1O [Diflunisal] (concentration: 25 µM)
[1]
  mean cell size: 0.989 ± 0.061
[2]
  cell count: 0.666 ± 0.13

## CCN(CC)C(=O)/C(C#N)=C/c1cc(O)c(O)c([N+](=O)[O-])c1 [Entacapone] (concentration: 25 µM)
[1]
  mean cell size: 1.06 ± 0.055
[2]
  cell count: 0.519 ± 0.059

## O=C(O)c1cc(N=Nc2ccc(O)c(C(=O)O)c2)ccc1O [Olsalazine·Na] (concentration: 25 µM)
[1]
  mean cell size: 0.955 ± 0.036
[2]
  cell count: 0.611 ± 0.042

## Cc1ccc(-c2cc(C(F)(F)F)nn2-c2ccc(S(N)(=O)=O)cc2)cc1 [Celecoxib] (concentration: 25 µM)
[1]
  mean cell size: 0.966 ± 0.029
[2]
  cell count: 0.514 ± 0.11

## CN(C)CCOC(c1ccccc1)c1ccccc1 [Diphenhydramine·HCl] (concentration: 25 µM)
[1]
  mean cell size: 0.967 ± 0.017
[2]
  cell count: 0.987 ± 0.042

## N[C@@H](Cc1cc(I)c(Oc2ccc(O)c(I)c2)c(I)c1)C(=O)O [Liothyronine·Na] (concentration: 25 µM)
[1]
  mean cell size: 0.966 ± 0.02
[2]
  cell count: 0.648 ± 0.15

## CC1(C)S[C@@H]2[C@H](NC(=O)Cc3ccccc3)C(=O)N2[C@H]1C(=O)O [Penicillin G Potassium (Benzylpenicillin)] (concentration: 25 µM)
[1]
  mean cell size: 0.948 ± 0.019
[2]
  cell count: 0.934 ± 0.041

## CC(=O)OCC(=O)[C@@]1(O)CC[C@H]2[C@@H]3CCC4=CC(=O)CC[C@]4(C)[C@@]3(F)[C@@H](O)C[C@@]21C [Fludrocortisone Acetate] (concentration: 25 µM)
[1]
  mean cell size: 0.932 ± 0.058
[2]
  cell count: 0.63 ± 0.033

## C[N+](C)(C)CCOC(N)=O [Carbachol (Carbamylcholine ) Chloride] (concentration: 25 µM)
[1]
  mean cell size: 0.962 ± 0.019
[2]
  cell count: 1.13 ± 0.12

## CCc1nc(N)nc(N)c1-c1ccc(Cl)cc1 [Pyrimethamine] (concentration: 25 µM)
[1]
  mean cell size: 0.959 ± 0.018
[2]
  cell count: 0.2 ± 0.033

## Cc1onc(-c2c(Cl)cccc2Cl)c1C(=O)N[C@@H]1C(=O)N2[C@@H]1SC(C)(C)[C@@H]2C(=O)O [Dicloxacillin·Na Salt Monohydrate] (concentration: 25 µM)
[1]
  mean cell size: 0.939 ± 0.0097
[2]
  cell count: 1.07 ± 0.06

## N[C@@H]1CONC1=O [Cycloserine] (concentration: 25 µM)
[1]
  mean cell size: 0.966 ± 0.013
[2]
  cell count: 0.475 ± 0.095

## CO[C@H]1/C=C/O[C@@]2(C)Oc3c(C)c(O)c4c(O)c(c(/C=N/N5CCN(C)CC5)c(O)c4c3C2=O)NC(=O)/C(C)=C\C=C\[C@H](C)[C@H](O)[C@@H](C)[C@@H](O)[C@@H](C)[C@H](OC(C)=O)[C@@H]1C [Rifampin (Rifampicin)] (concentration: 25 µM)
[1]
  mean cell size: 0.964 ± 0.0034
[2]
  cell count: 0.765 ± 0.035

## C#C[C@]1(O)CC[C@H]2[C@@H]3CCC4=CC(=O)CC[C@@H]4[C@H]3CC[C@@]21CC [Levonorgestrel] (concentration: 25 µM)
[1]
  mean cell size: 0.941 ± 0.032
[2]
  cell count: 0.903 ± 0.046

## CNCCC(Oc1ccc(C(F)(F)F)cc1)c1ccccc1 (centres undefined) [Fluoxetine·HCl] (concentration: 25 µM)
[1]
  mean cell size: 0.992 ± 0.039
[2]
  cell count: 0.68 ± 0.14

## CC1(C)O[C@@H]2C[C@H]3[C@@H]4CCC5=CC(=O)C=C[C@]5(C)[C@@]4(F)[C@@H](O)C[C@]3(C)[C@]2(C(=O)CO)O1 [Triamcinolone Acetonide] (concentration: 25 µM)
[1]
  mean cell size: 0.997 ± 0.039
[2]
  cell count: 0.789 ± 0.084

## C[C@@H]1NC(=O)[C@@H](N)CNC(=O)[C@H](C2CCNC(=N)N2)NC(=O)/C(=C/NC(N)=O)NC(=O)[C@H](CNC(=O)CC(N)CCCN)NC1=O.N=C1NCC[C@H]([C@@H]2NC(=O)/C(=C/NC(N)=O)NC(=O)[C@H](CNC(=O)C[C@@H](N)CCCN)NC(=O)[C@H](CO)NC(=O)[C@@H](N)CNC2=O)N1 [Capreomycin Sulfate] (concentration: 25 µM)
[1]
  mean cell size: 0.97 ± 0.044
[2]
  cell count: 0.544 ± 0.14

## CCOC(=O)[C@H](CCc1ccccc1)N[C@@H](C)C(=O)N1Cc2cc(OC)c(OC)cc2C[C@H]1C(=O)O [Moexipril·HCl] (concentration: 25 µM)
[1]
  mean cell size: 0.9426 ± 0.0064
[2]
  cell count: 0.587 ± 0.074

## NC[C@H]1CC[C@H](C(=O)O)CC1 [Tranexamic Acid] (concentration: 25 µM)
[1]
  mean cell size: 0.961 ± 0.051
[2]
  cell count: 0.542 ± 0.14

## CCCC1O[C@@H]2C[C@H]3[C@@H]4CCC5=CC(=O)C=C[C@]5(C)[C@H]4[C@@H](O)C[C@]3(C)[C@]2(C(=O)CO)O1 (some centres undefined) [Budesonide] (concentration: 25 µM)
[1]
  mean cell size: 0.945 ± 0.037
[2]
  cell count: 0.799 ± 0.046

## CC(C)CN(C[C@@H](O)[C@H](Cc1ccccc1)NC(=O)O[C@H]1CO[C@H]2OCC[C@H]21)S(=O)(=O)c1ccc(N)cc1 [Darunavir] (concentration: 25 µM)
[1]
  mean cell size: 1.01 ± 0.037
[2]
  cell count: 0.62 ± 0.062

## Cc1cccc(Nc2ccncc2S(=O)(=O)NC(=O)NC(C)C)c1 [Torsemide] (concentration: 25 µM)
[1]
  mean cell size: 1.01 ± 0.052
[2]
  cell count: 0.866 ± 0.042

## O=C1CCc2cc(OCCCCc3nnnn3C3CCCCC3)ccc2N1 [Cilostazol] (concentration: 25 µM)
[1]
  mean cell size: 0.98 ± 0.044
[2]
  cell count: 0.819 ± 0.12

## C=CC[N+]1([C@H]2C[C@H]3[C@@H]4CC[C@H]5C[C@H](O)[C@@H](N6CCOCC6)C[C@]5(C)[C@H]4CC[C@]3(C)[C@H]2OC(C)=O)CCCC1 [Rocuronium Bromide] (concentration: 25 µM)
[1]
  mean cell size: 0.952 ± 0.043
[2]
  cell count: 0.337 ± 0.086

## CC(C)(C)NC(=O)[C@@H]1C[C@@H]2CCCC[C@@H]2CN1C[C@@H](O)[C@H](Cc1ccccc1)NC(=O)[C@H](CC(N)=O)NC(=O)c1ccc2ccccc2n1 [Saquinavir Mesylate] (concentration: 25 µM)
[1]
  mean cell size: 0.963 ± 0.0039
[2]
  cell count: 0.648 ± 0.065

## CN(C)[C@@H]1C(=O)C(C(N)=O)=C(O)[C@@]2(O)C(=O)C3=C(O)c4c(O)ccc(Cl)c4[C@@H](O)[C@H]3C[C@@H]12 [Demeclocycline·HCl] (concentration: 25 µM)
[1]
  mean cell size: 0.811 ± 0.028
[2]
  cell count: 0.219 ± 0.039

## C[C@]12C=CC(=O)C=C1CC[C@@H]1[C@@H]2C(=O)C[C@@]2(C)[C@H]1CC[C@]2(O)C(=O)CO [Prednisone] (concentration: 25 µM)
[1]
  mean cell size: 1 ± 0.042
[2]
  cell count: 0.689 ± 0.13

## Cc1ccc(Nc2nccc(N(C)c3ccc4c(C)n(C)nc4c3)n2)cc1S(N)(=O)=O [Pazopanib·HCl] (concentration: 25 µM)
[1]
  mean cell size: 0.9554 ± 0.0092
[2]
  cell count: 0.772 ± 0.12

## Clc1ccc2c(c1)CCc1cccnc1C2=C1CCNCC1 [Desloratadine] (concentration: 25 µM)
[1]
  mean cell size: 1 ± 0.05
[2]
  cell count: 0.702 ± 0.045

## Cc1cccn2c(=O)c(-c3nnn[nH]3)cnc12 [Pemirolast Potassium] (concentration: 25 µM)
[1]
  mean cell size: 0.938 ± 0.024
[2]
  cell count: 0.756 ± 0.11

## NC[C@@H]1O[C@H](O[C@H]2[C@@H](O)[C@H](O[C@@H]3[C@@H](O)[C@H](N)C[C@H](N)[C@H]3O[C@H]3O[C@H](CO)[C@@H](O)[C@H](O)[C@H]3N)O[C@@H]2CO)[C@H](N)[C@@H](O)[C@@H]1O [Paromomycin Sulfate] (concentration: 25 µM)
[1]
  mean cell size: 0.949 ± 0.012
[2]
  cell count: 0.773 ± 0.041

## CCCCC[C@H](O)/C=C/[C@H]1[C@H](O)CC(=O)[C@@H]1CCCCCCC(=O)O [Alprostadil] (concentration: 25 µM)
[1]
  mean cell size: 0.872 ± 0.0094
[2]
  cell count: 0.73 ± 0.12

## CC[C@H](C)C(=O)O[C@H]1C[C@H](O)C=C2C=C[C@H](C)[C@H](CC[C@@H](O)C[C@@H](O)CC(=O)O)[C@H]21 [Pravastatin·Na] (concentration: 25 µM)
[1]
  mean cell size: 1.07 ± 0.028
[2]
  cell count: 0.771 ± 0.15

## CN1CCC(=C2c3ccccc3CC(=O)c3sccc32)CC1 [Ketotifen Fumarate] (concentration: 25 µM)
[1]
  mean cell size: 0.96 ± 0.017
[2]
  cell count: 0.856 ± 0.071

## COc1cc(NC(C)CCCN)c2ncccc2c1 (centres undefined) [Primaquine Phosphate] (concentration: 25 µM)
[1]
  mean cell size: 1.01 ± 0.028
[2]
  cell count: 0.742 ± 0.042

## Clc1ccc2c(c1)C(N1CCNCC1)=Nc1ccccc1O2 [Amoxapine] (concentration: 25 µM)
[1]
  mean cell size: 1.03 ± 0.013
[2]
  cell count: 0.538 ± 0.073

## CCc1ccc(CCOc2ccc(CC3SC(=O)NC3=O)cc2)nc1 (centres undefined) [Pioglitazone·HCl] (concentration: 25 µM)
[1]
  mean cell size: 0.966 ± 0.039
[2]
  cell count: 0.906 ± 0.16

## CN/C(=N\CCSCc1nc[nH]c1C)NC#N [Cimetidine] (concentration: 25 µM)
[1]
  mean cell size: 1.02 ± 0.072
[2]
  cell count: 0.733 ± 0.17

## CCCCS(=O)(=O)N[C@@H](Cc1ccc(OCCCCC2CCNCC2)cc1)C(=O)O [Tirofiban·HCl] (concentration: 25 µM)
[1]
  mean cell size: 0.937 ± 0.023
[2]
  cell count: 1.01 ± 0.08

## NS(=O)(=O)c1cc(C2(O)NC(=O)c3ccccc32)ccc1Cl (centres undefined) [Chlorthalidone] (concentration: 25 µM)
[1]
  mean cell size: 1.03 ± 0.028
[2]
  cell count: 0.918 ± 0.044

## Clc1ccc(CO/N=C(\Cn2ccnc2)c2ccc(Cl)cc2Cl)c(Cl)c1 [Oxiconazole Nitrate] (concentration: 25 µM)
[1]
  mean cell size: 0.933 ± 0.016
[2]
  cell count: 0.87 ± 0.18

## CC[C@H]1OC(=O)[C@H](C)[C@@H](O[C@H]2C[C@@](C)(OC)[C@@H](O)[C@H](C)O2)[C@H](C)[C@@H](O[C@@H]2O[C@H](C)C[C@H](N(C)C)[C@H]2O)[C@](C)(OC)C[C@@H](C)C(=O)[C@H](C)[C@@H](O)[C@]1(C)O [Clarithromycin] (concentration: 25 µM)
[1]
  mean cell size: 0.977 ± 0.057
[2]
  cell count: 1.05 ± 0.078
